Among the data in the GenesisPotency data set are outcome values, retold here.

The campaign covered roughly 500 compounds. About 40 (8%) were called active.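 The calls were made as follows: active = mean IC50 below 20 µM in each of the two panels, so potent in both; inactive = the rest.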 A selection follows.

The assay concerns the target T1, Neuropilin-1, Homo sapiens (UniProt O14786).
T1 sequence (whole entry): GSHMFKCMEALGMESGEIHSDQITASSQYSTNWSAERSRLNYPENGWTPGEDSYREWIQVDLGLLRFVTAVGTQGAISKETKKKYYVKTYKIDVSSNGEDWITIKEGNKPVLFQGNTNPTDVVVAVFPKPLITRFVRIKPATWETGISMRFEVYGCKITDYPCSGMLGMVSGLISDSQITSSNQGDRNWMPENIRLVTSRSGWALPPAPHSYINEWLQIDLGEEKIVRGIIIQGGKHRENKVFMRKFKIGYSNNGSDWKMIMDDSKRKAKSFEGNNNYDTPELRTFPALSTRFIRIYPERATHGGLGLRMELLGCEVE
Put plainly: NRP-1 b1b2 CendR peptide binding inhibitors, dose response, biochemical, FP and AlphaScreen panel (AID 651650). Background: In Alpha technology, singlet oxygen from a donor bead excites a nearby acceptor bead.
As for `Cn1c(=O)c2[nH]c(COc3ccccc3)nc2n(C)c1=O`, the call was inactive.
